Laboratory results: PubChem BioAssay (Tox21)
Results filed as inconclusive are left out. Calls of active or inactive are those of the source. Unless noted, calls follow the shape of the dose curve; as a rule, active = well fitted curve in the direction sought with a large enough effect in the repeat runs; inconclusive = weak or mixed curves; inactive = no such curve, though single readings can be large; an effect the other way counts as inactive or inconclusive.

Columns and labels:
[1] = qHTS assay to identify small molecule agonists of the vitamin D receptor (VDR) signaling pathway - cell viability counter screen (AID 743224); also: series mostly up to about 63 µM; nearly all actives have a fitted effect of over 50% in size
Summary of the method: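 VDR-bla cell line, quantitative HTS format; 16 h compound incubation (37C, 5% CO2); ATP-based CellTiter-Glo luminescence measured in the reporter assay wells.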

[2] = qHTS assay to identify small molecule antagonists of the vitamin D receptor (VDR) signaling pathway - cell viability counter screen (AID 743225); also: nearly all actives have a fitted effect of over 50% in size
Summary of the method: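 VDR-bla HEK 293T cells, 4 h pre-incubation at 37C, then compound plus 1-alpha,25-dihydroxyvitamin D3 (3 nM final) for 16 h. After the beta-lactamase FRET read, CellTiter-Glo was added to the same wells; luminescence after 30 min at room temperature.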

[3] = qHTS assay to identify small molecule agonists of the NFkB signaling pathway (AID 1159509; active = well fitted curve in the direction sought with a large enough effect in the signal ratio in the repeat runs, not every such curve was filed as active; the % refers to the signal ratio; also: series mostly up to about 61 µM)
Summary of the method: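 NFkB-bla ME-180 cells carry a beta-lactamase reporter under an NF-kB response element. They were plated overnight, then exposed to compounds for 5 h at 37 C. Read-out is LiveBLAzer FRET after 1.5 hr at room temperature (405 nm excitation; 460/530 nm emission).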

[4] = qHTS assay to identify small molecule agonists of the NFkB signaling pathway - cell viability counter screen (AID 1159515; calls by dose curve; also: series mostly up to about 61 µM; nearly all actives have a fitted effect of over 55% in size)
Summary of the method: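 Viability in NFkB-bla ME-180 cells was measured by CellTiter-Glo luminescence, 30 min room temperature, in wells already treated 5 hr with compounds and read for reporter FRET.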

[5] = qHTS assay to identify small molecule agonists of the endoplasmic reticulum stress response signaling pathway (AID 1159516; active = well fitted activation curve with a large enough effect in the signal ratio in the repeat runs, not every such curve was filed as active; the % refers to the signal ratio)
Summary of the method: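 ER stress element reporter (bla) in HeLa. 1,500 cells/well, overnight attachment; 5 hr compound; 2 hr RT substrate; dual-emission fluorescence.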

[6] = qHTS assay to identify small molecule agonists of the endoplasmic reticulum stress response signaling pathway - cell viability counter screen (AID 1159517; calls by dose curve;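 also: HeLa cells carrying an ER stress response element beta-lactamase reporter; series mostly up to about 61 µM; nearly all actives have a fitted effect of over 50% in size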)
Summary of the method: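 HeLa cells carrying an ESRE-driven beta-lactamase reporter receive compound for 5 hr at 37 C. Cell viability is then gauged with CellTiter-Glo by luminescence, 30 min at room temperature.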

[7] = qHTS assay to identify small molecule antagonists of the retinoid-related orphan receptor gamma (ROR-gamma) signaling pathway - cell viability counter screen (AID 1159520); also: nearly all actives have a fitted effect of over 50% in size
Summary of the method: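 Cytotoxicity was read from cellular ATP (CellTiter-Glo luminescence) after 16 hr at 37 C with 1 uM doxycycline induction. The inducer was added 2 hr after compound transfer to Tet-on ROR gamma CHO cells.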

[8] = qHTS assay to identify small molecule agonists of the AP-1 signaling pathway - cell viability counter screen (AID 1159525; calls by dose curve; also: nearly all actives have a fitted effect of over 55% in size)
Summary of the method: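 Luminescent ATP readout (Cell Titer Glo, 30 min RT), normalised to DMSO and tetra n-octyl ammonium bromide controls. Cells were ME-180 AP-1-bla in 0.5% dialyzed FBS Opti-MEM, with a 5 h, 37 °C compound exposure.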

[9] = qHTS assay to identify small molecule agonists of the AP-1 signaling pathway (AID 1159526; calls by dose curve)
[10] = molecular target: Retinoic acid receptor RXR-alpha (Homo sapiens) (UniProt P19793); experiment: qHTS assay to identify small molecule agonists of the RXR signaling pathway (AID 1159527; calls by dose curve; also: nearly all actives have a fitted effect of over 35% in size)
Retinoic acid receptor RXR-alpha (Homo sapiens), sequence (P19793 whole entry, looked up): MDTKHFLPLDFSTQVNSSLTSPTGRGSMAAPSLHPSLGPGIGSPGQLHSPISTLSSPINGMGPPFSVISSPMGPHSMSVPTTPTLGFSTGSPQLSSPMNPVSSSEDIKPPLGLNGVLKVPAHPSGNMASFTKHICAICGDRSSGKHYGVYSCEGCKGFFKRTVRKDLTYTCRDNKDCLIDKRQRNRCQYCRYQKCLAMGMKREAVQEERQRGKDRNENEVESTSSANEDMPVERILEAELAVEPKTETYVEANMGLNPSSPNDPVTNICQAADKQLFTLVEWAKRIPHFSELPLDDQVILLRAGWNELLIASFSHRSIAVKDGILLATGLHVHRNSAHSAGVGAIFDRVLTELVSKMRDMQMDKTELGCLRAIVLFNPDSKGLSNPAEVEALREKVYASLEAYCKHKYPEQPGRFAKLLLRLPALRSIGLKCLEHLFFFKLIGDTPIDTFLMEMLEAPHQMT
Summary of the method: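 GeneBLAzer RXR-alpha-UAS-bla HEK 293T cells in medium with 2% charcoal-stripped FBS, pre-incubated 5 hr at 37 C, then exposed to compounds 16 hr. Beta-lactamase reporter read by FRET substrate, 2 hr room temperature, 460/530 nm emission.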

[11] = qHTS assay to identify small molecule agonists of the RXR signaling pathway - cell viability counter screen (AID 1159529)
Summary of the method: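 RXR-alpha-UAS-bla HEK 293T cells in medium with 2% charcoal-stripped FBS were preincubated 5 hr, then exposed to compounds for 16 hr at 37 C. Viability was read as CellTiter-Glo luminescence after 30 min at room temperature.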

[12] = qHTS assay to identify small molecule antagonists of the retinoid acid receptor (RAR) signaling pathway - cell viability counter screen (AID 1159551); also: nearly all actives have a fitted effect of over 35% in size
Summary of the method: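 Following overnight attachment, C3RL4 reporter cells received DMSO-dissolved compounds and then retinol (1 uM final). Six hours later at 37 C, ATP content was measured by CellTiter-Glo luminescence.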

[13] = qHTS assay to identify small molecule antagonists of the retinoic acid receptor (RAR) signaling pathway (AID 1159552; also: nearly all actives have a fitted effect of over 50% in size)
Summary of the method: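 RARE-luc C3RL4 cells; cpds + 1 uM (final) retinol, 6 hr, 37 C/5% CO2; luciferase reagent, 30 min RT, luminescence readout. Inhibitors of retinol-driven signal scored.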

[14] = qHTS assay to identify small molecule antagonists of the estrogen related receptor (ERR) signaling pathway - cell viability counter screen (AID 1224818);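 also: series mostly up to about 46 µM; viability measured after 17.5 h of compound exposure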
Summary of the method: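 Here, ERR cells are plated at 2,000 cells per well, allowed 6 h to attach, and treated with compounds in DMSO for 17.5 h at 37 C. CellTiter-Fluor is then added and fluorescence read after 30 min.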

[15] = qHTS assay to identify small molecule antagonists of the estrogen related receptor (ERR) signaling pathway (AID 1224819)
Summary of the method: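 LOPAC library screened for antagonism as reduced One-Glo luminescence in ERR reporter cells (2,000/well). Compounds were added after 6 h pre-incubation and left 18 h at 37C; reading followed a 30 min room-temperature reagent step.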

[16] = qHTS assay to identify small molecule agonists of the estrogen related receptor (ERR) signaling pathway (AID 1224820)
Summary of the method: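 ERR reporter cell line (from NTP), 2,000 cells/well, incubated 6 h before compound addition, then 18 h at 37 C. Luminescence measured 30 min after One-Glo reagent at room temperature.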

[17] = system: estrogen-related receptor alpha (ERRalpha) with PGC-1alpha coactivator, human; experiment: qHTS assay to identify small molecule antagonists of the estrogen related receptor signaling pathway with the pleiotropic PPARgamma coactivator (PGC) (AID 1224821; calls by dose curve)
Summary of the method: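 PGC/ERR reporter cell line, plated 6 h before compound addition, then exposed 18 h at 37 °C. Luciferase activity read by luminescence 30 min after One-Glo addition; decrease indicates antagonism.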

[18] = qHTS assay to identify small molecule antagonists of the estrogen related receptor signaling pathway with the pleiotropic PPARgamma coactivator (PGC) cell viability counter screen (AID 1224822;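 also: series mostly up to about 46 µM; viability read after 17.5 h compound exposure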)
Summary of the method: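 qHTS format, DMSO compound stocks pin-transferred onto PGC/ERR cells 6 h after plating; 17.5 h exposure at 37 C, then CellTiter-Fluor fluorescence.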

[19] = qHTS assay to identify small molecule agonists of the retinoic acid receptor (RAR) signaling pathway (AID 1159553)
Summary of the method: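 Cell line C3RL4, RARE luciferase reporter. Treatment: compounds in DMSO, 6 hr, 37 C, 5% CO2, after overnight plating. Detection: luminescence, 30 min RT after reagent.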

[20] = molecular target: Nuclear receptor ROR-gamma (Homo sapiens) (UniProt P51449); experiment: qHTS assay to identify small molecule antagonists of the retinoid-related orphan receptor gamma (ROR-gamma) signaling pathway (AID 1159521)
Summary of the method: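 Tet-on RORγ CHO cells carrying a ROR response element–luciferase reporter were pretreated with compounds for 2 h, then induced with 1 uM (final) doxycycline hyclate for 16 h at 37 C. Antagonism was read as decreased ONE-Glo luminescence.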

Measured: Potency

O=C(O)CCCl
not listed: [14] | [15] | [16] | [17] | [18] | [19] | [20]
inactive: all other assays above

COCCc1ccc(OCC(O)CNC(C)C)cc1 (centres undefined)
not listed: [2] | [13] | [19] | [20]
inactive: all other assays above

CCCCCCCCCCCC
not listed: [14] | [15] | [16] | [17] | [18] | [20]
inactive: all other assays above

C1OCOCO1
not listed: [14] | [15] | [16] | [17] | [18] | [20]
inactive: all other assays above

Cc1cccc(C)c1NC(=O)C(C)N (centres undefined)
not listed: [6]
inactive: all other assays above

CC(=O)c1ccccc1O
not listed: [11] | [14] | [15] | [16] | [17] | [18] | [20]
inactive: all other assays above

Cc1ccc(C#N)cc1
not listed: [2] | [6] | [14] | [15] | [16] | [17] | [18]
inactive: all other assays above

CC(C)=CCCC(C)CC(=O)O (centres undefined)
not listed: [14] | [15] | [16] | [17] | [18] | [20]
inactive: all other assays above

CC(=O)Nc1ccc(S(N)(=O)=O)cc1
not listed: [14] | [15] | [16] | [17] | [18] | [20]
inactive: all other assays above

COC(=O)NN
not listed: [14] | [15] | [16] | [17] | [18] | [20]
inactive: all other assays above

CN1CCC(=C2c3ccccc3CC(=O)c3sccc32)CC1
not listed: [6] | [15] | [16] | [17]
inactive: all other assays above

CCCCOCCOCCOCCCC
not listed: [14] | [15] | [16] | [17] | [18] | [20]
inactive: all other assays above

O=C(O)CNC(=O)c1ccc([N+](=O)[O-])cc1
not listed: [1] | [14] | [15] | [16] | [17] | [18] | [19] | [20]
inactive: all other assays above

CC1(C)CO[C@@H](CC(=O)O)CN1
not listed: [11] | [14] | [15] | [16] | [17] | [18] | [20]
inactive: all other assays above

CC/C=C\CC/C=C/CO
not listed: [2] | [3] | [11] | [14] | [15] | [16] | [17] | [18]
inactive: all other assays above

O=C1CCCN1C1CCCCC1
not listed: [2] | [6] | [14] | [15] | [16] | [17] | [18]
inactive: all other assays above

CCOC(=O)CC(C)=O
not listed: [3] | [11] | [14] | [15] | [16] | [17] | [18] | [20]
inactive: all other assays above

C=C1CC[C@H]2C[C@@H]1C2(C)C
not listed: [6] | [14] | [15] | [16] | [17] | [18] | [20]
inactive: all other assays above

O=C1CC2CC1C1CCCC21 (centres undefined)
not listed: [2] | [6] | [14] | [15] | [16] | [17] | [18]
inactive: all other assays above

NC(=O)Nc1ccccc1
not listed: [6] | [14] | [15] | [16] | [17] | [18] | [19] | [20]
inactive: all other assays above
